# An excerpt weighted towards active compounds, which were near 7.3% of everything screened.
# ELG1 genotoxic = genotoxicity induction in ELG1-luciferase HEK293T cells | HEK293T ELG1-luciferase reporter, luminescence, 16 h | Potency, µM (titrated, usually from 46 µM), for the others: top-dose activity change, positive = activation, actives largely listed as activators | hit rate 1.3% among 330,000; note: % of control where 0% means no effect; nearly all actives have a fitted effect of over 60% in size
#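 ELG1-luciferase HEK293T cells, 2,000/well; compound pinned in; 16 hr, 37 °C, 5% CO2; ONE-Glo, 30 min RT; luminescence on CCD imager.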
# uPA generation = cell surface uPA generation inhibition. AID 540303. cell surface uPA generation assay, qHTS. Potency, µM (highest dose often 38.3 µM), inactives show top-dose activity change, negative = inhibition, hits mostly inhibitors. hit rate 0.31% among 330,000; active = well fitted inhibition curve with a large enough effect; inconclusive = small, poorly fitted or top-dose-only effect; inactive = no such curve, though single readings can be large or run the other way; tested in mouse RAW 264.7 cells; note: % is set by controls: 0 for no effect and ±100 for the full control effect; nearly all actives have a fitted effect of over 55% in size
# NPC1 promoter act = activators of NPC1 promoter; Huh7 NPC1 promoter luciferase reporter, 24 h; Potency, µM (highest dose often 9.22 µM), inactives show top-dose activation, usual class: activators; AID 485313; hit rate 2.4% among 320,000; note: % of control where 0% means no effect; nearly all actives have a fitted effect of over 60% in size
#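 Luminescence read-out of NPC1 promoter-driven luciferase in stably transfected Huh7 cells; compounds delivered in DMSO and left 24 h at 37C, 5% CO2, qHTS titration format.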
# Rab9 prom act = Rab9 promoter activation | Huh7 Rab9 promoter-luciferase reporter, luminescence, 24 h | Potency, µM (highest dose often 9.22 µM), for inactives: at the highest dose activation, negative = inhibition, most hits filed as activators | hit rate 2.8% among 320,000 | AID 485297; note: % of control where 0% means no effect; nearly all actives have a fitted effect of over 60% in size
#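 Steps: seed 1500 Huh7 Rab9-luc cells per well, rest 2 h at 37 °C; add compound in DMSO; incubate 24 h; add luciferase reagent, 10 min ambient; read luminescence.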
# FLuc counter = inhibits or activates purified firefly luciferase, miR-21 counter-screen | Potency, µM (highest dose often 57.5 µM), for the others: top-dose activity change, negative = inhibition, hits mostly inhibitors | purified FLuc, Km substrates, luminescence inhibition | hit rate 6.9% among 360,000 | P08659;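 note: plate controls were vehicle for no effect and reference inhibitor for full effect; nearly all actives have a fitted effect of over 55% in size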
# Target sequence (P08659 whole entry, looked up): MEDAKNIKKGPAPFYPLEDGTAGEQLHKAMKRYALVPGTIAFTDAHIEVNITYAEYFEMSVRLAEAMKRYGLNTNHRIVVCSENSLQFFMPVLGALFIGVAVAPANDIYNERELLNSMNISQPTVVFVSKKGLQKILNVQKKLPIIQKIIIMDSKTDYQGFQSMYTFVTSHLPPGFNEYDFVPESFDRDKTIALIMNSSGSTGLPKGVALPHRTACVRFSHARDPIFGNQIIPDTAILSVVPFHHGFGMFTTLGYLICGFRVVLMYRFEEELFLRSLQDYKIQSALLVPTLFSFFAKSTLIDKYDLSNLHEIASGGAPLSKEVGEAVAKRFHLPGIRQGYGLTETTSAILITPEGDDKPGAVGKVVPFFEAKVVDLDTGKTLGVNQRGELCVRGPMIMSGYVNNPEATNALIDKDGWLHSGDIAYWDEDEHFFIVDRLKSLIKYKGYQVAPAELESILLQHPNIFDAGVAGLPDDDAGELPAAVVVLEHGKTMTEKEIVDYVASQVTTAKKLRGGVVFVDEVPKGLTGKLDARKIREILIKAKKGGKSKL
#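 Purified P. pyralis luciferase (10nM final) with 10uM D-luciferin and 10uM ATP (Km levels) in 50mM Tris acetate pH 7.5, 10mM Mg acetate, 0.01% Tween-20, 0.05% BSA; qHTS 6-point titration, ~60 µM downward; luminescence read.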
# SMN2 splice up = SMN2 splice variant enhancement; Potency, µM (highest dose often 46.1 µM), for the others: at the highest dose activity change, positive = activation, actives largely listed as activators; hit rate 2.8% among 210,000; HEK293 SMN2-luciferase splicing reporter, luminescence, 30-36 h; AID 1458; note: % of control where 0% means no effect; nearly all actives have a fitted effect of over 55% in size
#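 HEK293 cells carry an SMN2 minigene-luciferase reporter in which exon 7 inclusion puts luciferase in frame. Cells were seeded at 2000 cells/well, attached for 10-12 hours, then exposed to compounds for 30-36 hours at 37C before ONE-Glo luminescence.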
# Active calls of the source: *; ? = inconclusive; nt = no result shown; [ ] = dose if it differs, or a comment. Unless noted, calls come from the whole dose curve; as a rule, active = well fitted curve in the direction sought with a large enough effect; inconclusive = small, poorly fitted or top-dose-only effect, or another doubt; inactive = no such curve, though single readings can be large; an effect the other way counts as inactive or inconclusive. Potency is the fitted concentration of half-maximal effect.
SMILES,ELG1 genotoxic,uPA generation,NPC1 promoter act,Rab9 prom act,FLuc counter,SMN2 splice up
O=C(Nc1cccc(O)c1)c1cccc(C(=O)Nc2cccc(O)c2)c1,-2%,-6%,8%,2%,?,nt
CC(=O)c1ccc(Nc2nc(-c3cccnc3)cs2)cc1,?,1%,4%,21%,?,nt
CCCN(CCC)CCNC(=O)CCC(=O)Nc1ccc2nc(N3CCOCC3)cc(C)c2c1,?,-12%,?,3.5µM*,-1%,nt
COCCn1c(C)cc(/C=N/NC(=O)c2cc3ccccc3cc2O)c1C,1%,7%,-3%,16%,15µM*,nt
O=C(N/N=C/c1cc(Br)cc(Cl)c1O)c1ccc2c(c1)OCO2,nt,3%,nt,nt,nt,nt
CCc1ccccc1NC(=O)CSc1ncccc1C(=O)O,nt,nt,nt,nt,-12%,nt
CSc1ccccc1OCc1cc(C(=O)NCc2ccc(C)s2)no1,2%,-3%,20%,20%,?,nt
O=C(O)CSCC(=O)Nc1ccc(C2CCCCC2)cc1,nt,-2%,nt,nt,12µM*,-25%
CC1(C)N=c2ccc([N+](=O)[O-])c(N)c2=[N+]1[O-],-7%,10µM*,14%,11%,-19%,nt
c1ccc(C2Nc3ccccc3-c3nc4ccccc4n32)nc1 (configuration not stated),2%,-2%,-6%,-1%,?,-8%
COc1ccc(S(=O)(=O)N2CCN(Cc3ccc4c(c3)OCO4)CC2)cc1OC,nt,nt,nt,nt,-7%,-9%
COc1ccc(C(c2c(O)ccc3ccccc23)N2CCOCC2)c(OC)c1 (configuration not stated),?,-9%,-3%,4%,12µM*,?
Clc1cccc(Cl)c1/C=C/c1nc2ccccc2[nH]1,?,nt,3.5µM*,4.5µM*,0.67µM*,11µM*
Cc1ccc(/C=C/C(=O)N2CCc3ccccc32)o1,8.2µM*,-22%,2.8µM*,2.5µM*,1.9µM*,nt
O=C(/C=C/c1ccc2c(c1)OCO2)c1ccccn1,?,-9%,2.2µM*,3.5µM*,0.34µM*,nt
c1ccc2c3c(cc(N4CCOCC4)c2c1)OC1(N2CCOCC2)CCCCC1O3 (configuration not stated),-15%,10%,1%,3%,0%,22µM*
O=C(Nc1ccccc1)C1=C[C@H](c2ccccc2)C[C@H](OCc2ccc(CO)cc2)O1,2%,0%,2%,0%,?,nt
COC(=O)C1CCN(c2csc3ccc(C)cc3c2=O)CC1,nt,nt,nt,nt,6µM*,nt
O=C(COc1ccc2ccccc2c1)Nc1ccccc1C(=O)O,14%,-3%,18%,25%,17µM*,nt
Oc1ccc(Nc2nc(-c3ccc(Cl)cc3)cs2)cc1,nt,nt,nt,nt,nt,6%
O=C(COc1ccc(Cl)cc1Cl)NNC(=O)c1cccnc1,15%,-3%,5%,9%,5.4µM*,nt
CC(NC(=O)c1cnc2ccccc2n1)c1ccccc1 (configuration not stated),1%,-3%,4%,-5%,?,nt
Cc1cccc(OCc2nnc(-c3ccc(F)cc3)o2)c1,10%,13%,7%,15%,17µM*,nt
O=C(O)c1cccc(COc2cccc3ccccc23)c1,nt,0%,nt,nt,nt,nt
COc1ccc(/C=N/Nc2ccccn2)c(OC)c1OC,?,-1%,?,?,17µM*,?
SMILES,ELG1 genotoxic,uPA generation,NPC1 promoter act,Rab9 prom act,FLuc counter,SMN2 splice up
CC(=O)Nc1cccc(-c2nc3ccccc3c(=O)o2)c1,0%,-4%,0%,-3%,-7%,-5%
CCc1nnc(NC(=O)CSc2nc3c(cc2C#N)CCC3)s1,?,-8%,2.8µM*,2.2µM*,0.85µM*,13µM*
CN1C(=O)/C(=C\c2ccco2)N=C1c1ccc(Cl)cc1Cl,4%,-4%,-2%,-2%,17µM*,nt
O=C(Nc1nc2ccccc2[nH]1)C1CCC1,?,-15%,?,2.8µM*,17µM*,13µM*
CCOC(=O)c1cc2cc(OC)ccc2[nH]1,?,-1%,3.5µM*,4µM*,12µM*,-3%
COc1cccc(CNC(=O)C(=O)NCC(c2cccs2)S(=O)(=O)c2cccs2)c1 (configuration not stated),nt,nt,nt,nt,-1%,nt
COc1ccc(-c2csc(NC(=O)c3c(C)noc3C)n2)cc1F,-7%,-9%,0%,1%,?,nt
CNc1ccc(/C=C/C(=O)c2ccc3c(c2)OCCO3)cc1[N+](=O)[O-],?,0%,2%,-7%,6µM*,-8%
N#Cc1ccc(C23OCCN2CCn2c3c3ccccc3[n+]2[O-])cc1 (configuration not stated),4%,2.2µM*,nt,nt,nt,nt
O=C(c1cc2ccccc2oc1=O)N(Cc1ccccc1)C1CCS(=O)(=O)C1 (configuration not stated),?,-3%,?,?,21µM*,-6%
Cc1nc(NC(=O)COc2ccccc2)sc1C(=O)Nc1ccccc1,5%,0%,1%,2%,-1%,?
O=C(c1ccccc1)c1ccc(N2CCOCC2)c(F)c1,?,nt,3.5µM*,3.5µM*,11µM*,?
Cc1coc2c(C)c3oc(=O)c(CC(=O)NCc4ccccc4)c(C)c3cc12,nt,nt,nt,nt,-2%,-1%
Cn1ncc(Cl)c1C(=O)Nc1ccc(CN2CCCCC2)cc1,5%,-1%,0%,1%,2%,nt
C=CCn1c(SCC(=O)Nc2ccc(F)cc2)nc2ccccc2c1=O,4%,7%,-4%,1%,9%,nt
Cc1ccc(C)c(CNC(=O)Nc2ccccc2)c1,?,-7%,?,?,13µM*,nt
O=C(C1CCCC1)N1CCN(S(=O)(=O)c2cccc(Cl)c2Cl)CC1,-1%,-1%,0%,-1%,1%,nt
COc1ccc(-n2c(C)cc(C(=O)Cn3nc(C(=O)O)c4ccccc4c3=O)c2C)cc1,-2%,7%,-1%,1%,24µM*,-28%
CCN(CC)CCCN(Cc1cc2cc3c(cc2[nH]c1=O)OCO3)C(=S)Nc1ccccc1,1%,-3%,0%,-15%,3%,nt
CNC(=O)COC(=O)/C=C/c1cn(-c2ccccc2)nc1-c1ccc(C)o1,0%,-2%,-1%,-2%,15µM*,nt
O=C(COc1ccc(Cl)cc1Cl)NNC(=S)Nc1ccc(F)cc1,-1%,nt,1%,-3%,17µM*,nt
S=C(Nc1ccc2c(c1)OCCO2)Nc1ccc2c(c1)OCO2,?,-19%,?,4µM*,17µM*,?
CN(CCOc1ccccc1)C(=O)c1ccc2c(c1)OCO2,12%,-1%,21%,?,?,nt
Nc1c2c(nc3sc4c(c13)CCCC4)-c1ccccc1CC2,0.73µM*,-4%,0.5µM*,0.14µM*,0.13µM*,nt
O=C(NCc1cccs1)Nc1ccc2c(c1)OCO2,?,-1%,?,3.5µM*,17µM*,14µM*
CCOC(=O)c1c(NC(=O)c2cc(=O)c3c(C)cc(C)cc3o2)sc(C(C)=O)c1C,nt,nt,nt,nt,0%,13%
Cc1cc(C)c(C)c(OCC(=O)Nc2ccc(S(=O)(=O)Nc3nc(C)cc(C)n3)cc2)c1,nt,nt,nt,nt,?,-12%
Cc1ccccc1NC(=O)Nc1ccc2c(c1)CCC2,?,-6%,2.8µM*,2.5µM*,2.4µM*,nt

# Screening results (PubChem)
